# Screens deposited in PubChem BioAssay by National Center for Advancing Translational Sciences (NCATS).
# Many of the other results were omitted from the sample, so hits are more common in it than they were.
# HT1080 IDH1KD tx: HT-1080 IDH1 knockdown cell toxicity (counter line); HT-1080 IDH1 knockdown viability, ATP luminescence, 48 h; Potency, µM (titrated, usually from 46.1 µM), without a hit: at the highest dose activity, negative = toxicity, most hits filed as cytotoxic; 2% of 360,000 active; AID 686971;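 also: potency is read from the fitted curve at half-maximal effect; 0% = DMSO wells and -100% = cell-free medium wells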
#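 Using the IDH1-knockdown HT-1080 line run in the same batch and compound series as the NT line, viability after 48 h at 37 °C was determined by CellTiter-Glo luminescence and expressed as % activity.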
# TDP1 cell noCPT: qHTS for Inhibitors of human tyrosyl-DNA phosphodiesterase 1 (TDP1): qHTS in cells in absence of CPT; DT40 Tdp1-/- hTDP1 cells, no CPT, ATP luminescence, 48 h; Potency, µM (titrated, usually from 46.2 µM), for inactives: at the top dose activity change, negative = growth inhibition, most hits filed as inhibitors; 15% of 420,000 active; also: potency is read from the fitted curve at half-maximal effect; nearly all actives have a fitted effect of over 55% in size
#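 Camptothecin absent (DMSO only). Human TDP1-complemented DT40 knockout cells, 400 cells/well, 37 °C for minimum 48 hr; ATP measured via CellTiter-Glo, 30 min dark incubation, luminescence.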
# HT1080NT lethal: kills 2HG-producing HT-1080-NT fibrosarcoma cells; Potency, µM (highest dose often 46.1 µM), for the others: top-dose activity, negative = less viability, usual class: cytotoxic; AID 686970; 1.6% of 360,000 active; HT-1080-NT fibrosarcoma viability, CellTiter-Glo ATP luminescence, 48 h;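 also: NT is the 2HG producing partner of a matched IDH1 knockdown line; potency is read from the fitted curve at half-maximal effect; 0% = DMSO-treated cells and -100% = media-only wells without cells; nearly all actives have a fitted effect of over 55% in size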
#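 Fibrosarcoma NT cells, 750 per well in 5% FBS RPMI, were exposed to compound for 48 hours. Viability: CellTiter-Glo luminescence.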
# DT40 TDP1 CPT: growth inhibition of DT40 Tdp1-/-;hTDP1 cells with camptothecin (screen for TDP1 inhibitors); 12% of 420,000 active; Potency, µM (series often up to 46.2 µM), without a hit: top-dose activity change, negative = growth inhibition, most hits filed as inhibitors; chicken DT40 Tdp1-/-;hTDP1 cells + 20 nM CPT, ATP luminescence, 48 h; also: potency is read from the fitted curve at half-maximal effect; nearly all actives have a fitted effect of over 55% in size
#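 Cell growth measured by CellTiter-Glo luminescence after a minimum 48 h, 37 C compound exposure with 20 nM CPT in Tdp1-knockout DT40 cells stably expressing hTDP1, seeded 400/well; qHTS titration format.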
# IL-1B inflam inh: inhibitors of inflammasome signaling (IL-1 beta secretion). 4.7% of 360,000 active. THP-1 LPS/ATP IL-1B secretion, AlphaLISA, 16 h; active compounds read low. AID 743279. activity change, % at 57.5 µM; in the data active = activity change below about -50%; inconclusive = mostly about -30% to -49%
#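 Secreted IL-1B measured by AlphaLISA bead assay after 16 h compound exposure of THP-1 cells; compounds (final up to 57.5 uM) added 1 h before LPS (250 ng/mL) and ATP (1.25 mM) stimulation; lower signal means less secretion.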
# 12-LOX inh: ALOX12 (human) lipoxygenase inhibition; Potency, µM (top dose mostly 108 µM), for the others: at the highest dose activity change, negative = inhibition, actives largely listed as inhibitors; 1.1% of 580,000 active; P18054; purified 12hLO, xylenol orange hydroperoxide absorbance; also: potency is read from the fitted curve at half-maximal effect
# Target sequence (P18054 whole entry, looked up): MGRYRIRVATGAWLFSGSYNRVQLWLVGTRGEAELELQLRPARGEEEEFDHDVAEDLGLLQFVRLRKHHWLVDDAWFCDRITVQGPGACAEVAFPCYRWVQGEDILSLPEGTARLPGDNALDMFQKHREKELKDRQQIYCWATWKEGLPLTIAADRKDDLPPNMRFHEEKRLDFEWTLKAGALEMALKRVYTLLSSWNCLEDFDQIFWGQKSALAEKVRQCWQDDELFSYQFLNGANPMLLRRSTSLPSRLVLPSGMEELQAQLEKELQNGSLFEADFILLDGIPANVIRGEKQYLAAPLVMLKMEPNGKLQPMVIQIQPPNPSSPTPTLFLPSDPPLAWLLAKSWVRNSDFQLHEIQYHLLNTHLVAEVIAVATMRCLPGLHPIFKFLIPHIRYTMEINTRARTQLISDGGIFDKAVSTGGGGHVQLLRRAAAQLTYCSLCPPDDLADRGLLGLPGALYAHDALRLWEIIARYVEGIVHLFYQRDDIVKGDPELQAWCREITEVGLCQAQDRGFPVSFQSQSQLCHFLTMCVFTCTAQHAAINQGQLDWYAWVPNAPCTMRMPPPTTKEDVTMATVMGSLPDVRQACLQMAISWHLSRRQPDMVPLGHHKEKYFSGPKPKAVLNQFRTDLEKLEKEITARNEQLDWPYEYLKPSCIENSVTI
#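 Purified human 12hLO (150 nM final) in 25 mM Hepes, 0.01% Triton X-100, pH 7.0 was preincubated 15 min at room temperature with compound. Then 40 uM arachidonic acid was added, 30 min. Hydroperoxide was read by Fe-XO absorbance ratio 573/405 nm.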
# * marks the source's active call; other numbers are inactive results; ? = inconclusive; nt = not tested or not shown; [ ] = remark or other dose. Unless noted, calls follow the shape of the dose curve; as a rule, active = well fitted curve in the direction sought with a large enough effect; inconclusive = small, poorly fitted or top-dose-only effect, or another doubt; inactive = no such curve, though single readings can be large; an effect the other way counts as inactive or inconclusive. Unless noted, % is scaled to controls: 0 for no effect and ±100 for the full control effect.
SMILES,HT1080 IDH1KD tx,TDP1 cell noCPT,HT1080NT lethal,DT40 TDP1 CPT,IL-1B inflam inh,12-LOX inh
CCN1CCN(C(=O)c2cc(COc3ccc(F)cc3F)on2)[C@@H](C)C1=O,-3%,16µM*,0%,-41%,49,-7%
CCOc1ccc(CCNC(=O)c2cccc(S(=O)(=O)N3CCOCC3)c2)cc1OCC,10%,-26%,8%,-23%,8,-2%
CCc1ccc(CNC(=O)C2COc3ccccc3C2)cc1 (configuration not stated),nt,1%,nt,-7%,nt,-5%
CCn1nccc1C(=O)N1CCCC(c2noc(COc3ccccc3F)n2)C1 (configuration not stated),nt,nt,nt,nt,nt,18%
Cc1ccc(C(=O)Nc2cccc(C(=O)N/N=C/c3ccc(O)cc3)c2)cc1,-15%,-27%,-15%,-7%,-7,21%
Cc1ccccc1-c1noc(COc2ccc3ccc(=O)oc3c2)n1,nt,nt,nt,nt,nt,-47%
COc1cc2ncnc(NCc3ccc(C)o3)c2cc1OC,0%,21µM*,0%,?,-18,-23%
COc1cc2c(cc1OC)CN(Cc1cc(=O)oc3c(C)c(C)ccc13)CC2,11%,21µM*,21%,?,-11,?
CNC(=S)N/N=C(\C)c1ccc2c(c1)OCCO2,20%,-4%,30%,-3%,13,?
Cc1cc(C(=O)COC(=O)c2ccccc2NCCO)c(C)n1CC1CCCO1 (configuration not stated),0%,15µM*,-2%,?,24,-13%
CNc1ncnc2c1ncn2[C@H]1C[C@H](O)[C@@H](CO)O1,nt,7.3µM*,nt,?,nt,-1%
O=C(CSc1nc2ccccc2o1)Nc1cc(C(F)(F)F)ccc1N1CCOCC1,?,?,-14%,?,-50*,0%
Cc1cc2nc(NC(=O)C3(C)CCN(C)C3)[nH]c2cc1C (configuration not stated),14%,-10%,1%,-27%,-4,13%
O=C(Nc1ccc2oc(-c3ccccc3Cl)nc2c1)c1ncn[nH]1,-2%,1%,1%,-8%,-1,?
Cc1cc(SCc2cc(=O)[nH]c3ccccc23)nc2ccccc12,?,?,-20%,23µM*,45,18%
CCOC(=O)CNS(=O)(=O)c1ccc(S(=O)(=O)NC2CC2)cc1,17%,2%,10%,-2%,?,3%
CCN(Cc1nc2ccccc2c(=O)[nH]1)C(=O)c1cccc(OCc2c(C)noc2C)c1,?,16µM*,?,?,23,17%
O=C(COc1ccc(F)cc1)N1CCN(c2cc(C(F)(F)F)ncn2)CC1,nt,nt,nt,nt,nt,9%
Cc1oc(-c2cccs2)nc1CC(=O)N(Cc1ccc(C(=O)NC2CC2)cc1)C1CC1,nt,nt,nt,nt,nt,1%
C[C@@H]1CN([C@@H](C)CO)S(=O)(=O)c2ccc(-c3ccc(C#N)cc3)cc2O[C@@H]1CN(C)Cc1ccccn1,0%,13µM*,-18%,?,-28,1%
Cc1ccc2c(COC(=O)/C=C/c3ccccc3)cc(=O)oc2c1,nt,nt,nt,nt,nt,-18%
CCOCC(=O)Nc1cc(C)on1,4%,17%,8%,-4%,-15,7%
COc1ccc(C2CC(c3cccc(Br)c3)=NN2c2ccc(S(N)(=O)=O)cc2)cc1 (configuration not stated),?,?,?,26µM*,0,?
COc1cc(OC)c(/C=C/c2cc(/C=C/c3c(OC)cc(OC)cc3OC)[n+](C)c3ccccc23)c(OC)c1,nt,1.1µM*,nt,1.6µM*,nt,nt
CC(C)NC(=O)Cn1nc2c(cc1=O)CCCC2,nt,nt,nt,nt,nt,-4%
SMILES,HT1080 IDH1KD tx,TDP1 cell noCPT,HT1080NT lethal,DT40 TDP1 CPT,IL-1B inflam inh,12-LOX inh
O=C(Nc1cccc(C(F)(F)F)c1)C1CCN(S(=O)(=O)c2cccc3nsnc23)CC1,nt,23µM*,nt,23µM*,nt,-22%
Cc1cccc2cc(CN(CC3CCCO3)C(c3nnnn3Cc3ccco3)C(C)C)c(=O)[nH]c12 (configuration not stated),?,15µM*,?,16µM*,-61*,?
Cc1ccc(S(=O)(=O)N2CCN(C(=O)NC(C)CCc3ccccc3)CC2)cc1 (configuration not stated),nt,nt,nt,nt,nt,-16%
CCOc1ccc(NC(=O)CN(C)C(=O)CCCOc2ccc(Br)cc2)cc1OCC,-13%,?,-4%,18µM*,-7,?
COc1ccc(-n2c(=O)c3c(C)c(C)sc3n(Cc3ccc(F)cc3)c2=O)c(OC)c1,-1%,13µM*,0%,3%,-9,-1%
O=C(CSc1nc2ccccc2c(=O)n1CC1CCCO1)N1CCN(c2ccccc2)CC1 (configuration not stated),-30%,23µM*,?,26µM*,0,-14%
NC1=NC2(CCCCC2)N(c2cccc(Cl)c2)C(N)=N1,4%,0.46µM*,4%,10µM*,-12,0%
Cc1nc(SCC(=O)c2cccc([N+](=O)[O-])c2)n[nH]1,12%,?,11%,?,37,?
Cc1nn2c(=O)cc(COC(=O)c3ccc(NC(=O)C4CCCCC4)cc3)nc2s1,nt,9.2µM*,nt,?,nt,?
O=C(CCCN1C(=O)/C(=C\c2ccccc2)SC1=S)N1CCOCC1,?,?,6%,23µM*,-84*,-28%
Cc1ccc(C)c(NC(=O)CCNC(=O)Cc2ccccc2)c1,nt,nt,nt,nt,nt,-18%
Cc1cc(Cl)c2oc(C(=O)N(Cc3c(C)nn(C)c3C)C3CC3)c(C)c2c1,nt,nt,nt,nt,nt,13%
COc1cccc([C@H]2CN(C(=O)CCc3scnc3C)C[C@@H]2N)c1,nt,nt,nt,nt,nt,-2%
CCN(CC)S(=O)(=O)c1ccc(C(=O)O)cc1,-4%,23%,-2%,-12%,1,2%
COc1cc(Nc2nccc3[nH]c(-c4cccc(C(C)C)c4)nc23)cc(OC)c1OC,nt,nt,nt,nt,nt,-1%
CC(=O)c1c(N2CCOCC2)nc(=S)n(-c2ccccc2)c1C,?,-5%,-3%,-6%,24,-2%
O=C(OCc1cn([C@H]2CN(C(=O)c3cccs3)[C@@H](c3ccccc3)C[C@@H]2O)nn1)c1ccccc1,1%,15µM*,-1%,?,21,?
